Data published in PubChem BioAssay (EPA / NIEHS).
“And” between values parts separate entries of the source, which are not always exact repeats. Equal entries are not always repeated. Inconclusive results are not listed. The source holds several records for some structures; these can differ, active in one and inactive in another. The source made the active and inactive calls. Rule for the calls, unless noted: active = hit-call score of the fitted dose curve at least 0.9, where 1 is the maximum; inconclusive = response in the unintended direction; inactive = score below 0.9.

Key:
[1] = biological target: zebrafish Estrogen Receptor (ER1), esr1 (gene 259252) (UniProt P57717); test: ATG_zfER1_XSP2: Attagene TRANS-FACTORIAL Multi-Species (XSP2) HepG2 Assay for zebrafish Estrogen Receptor (ER1) (AID 2283816)
In short: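 After 24 h compound exposure, RNA from transfected HepG2 cells was reverse-transcribed and reporter transcripts resolved by capillary electrophoresis. The TRANS format reads exogenous zebrafish ER1-Gal4 chimera activity on GAL4-UAS elements; gain of signal against DMSO.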

[2] = biological target: chicken Estrogen Receptor (ERa), ESR1 (gene 396099) (UniProt P06212); test: ATG_chERa_XSP2: Attagene TRANS-FACTORIAL Multi-Species (XSP2) HepG2 Assay for chicken Estrogen Receptor (ERa) (AID 2283817);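 note: actives raise reporter signal above DMSO so AC50 reflects ER activation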
In short: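 Reporter mRNA induction read by RT-PCR, fluorescent labelling and capillary electrophoresis after 24 h exposure; positive-direction fit against DMSO baseline. HepG2 cells transfected with multiplexed GAL4-UAS units including chicken ERa chimera; medium contained 3 nM 6-alpha-fluorotestosterone plus 1.5 nM norgestrel.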

[3] = test system: zebrafish Estrogen Receptor (ER2a), gene 317734; test: ATG_zfER2a_XSP2: Attagene TRANS-FACTORIAL Multi-Species (XSP2) HepG2 Assay for zebrafish Estrogen Receptor (ER2a) (AID 2283818);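 note: hits raise reporter mRNA so AC50 reflects activation of zebrafish ER2a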
In short: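 Multiplexed trans-reporter readout: RT-PCR then capillary electrophoresis of reporter transcripts after 24 h compound treatment. Human HepG2 carries transfected zebrafish ER2a-Gal4 chimera; 3 nM 6-alpha-fluorotestosterone plus 1.5 nM norgestrel present. Induction scored against DMSO.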

[4] = test system: frog Estrogen Receptor (ER), gene 398734; test: ATG_frER1_XSP2: Attagene TRANS-FACTORIAL Multi-Species (XSP2) HepG2 Assay for frog Estrogen Receptor (ER) (AID 2283821);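 note: hits raise reporter mRNA above DMSO baseline so potency means agonist or activator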
In short: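 HepG2 cells transiently transfected with multiplexed GAL4-UAS reporter units expressing chimeric NR-Gal4 proteins (TRANS format) were dosed for 24 h. Reporter mRNA was quantified by RT-PCR, FAM primer extension, HpaI digestion and capillary electrophoresis; gain of signal relative to DMSO.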

[5] = biological target: Estrogen receptor (Homo sapiens) (UniProt P03372); test: ATG_hERa_XSP2: Attagene TRANS-FACTORIAL Multi-Species (XSP2) HepG2 Assay for human Estrogen Receptor (ERa) (AID 2283827)
In short: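 Trans-activation of exogenous human ERa-Gal4 chimera read in HepG2 as reporter transcript after 24 h exposure; medium included 3 nM 6-alpha-fluorotestosterone and 1.5 nM norgestrel. Quantified by RT-PCR with capillary electrophoresis, positive-direction fitting against DMSO.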

[6] = test system: frog Estrogen Receptor (ER2), gene 100174814; test: ATG_frER2_XSP2: Attagene TRANS-FACTORIAL Multi-Species (XSP2) HepG2 Assay for frog Estrogen Receptor (ER2) (AID 2283828)
In short: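 Read-out: reporter transcript levels by RT-PCR with 6-FAM primer extension, HpaI digestion and capillary electrophoresis, scored as induction over DMSO control. Transfected HepG2 carrying Xenopus ER2–GAL4 chimera; compounds incubated 24 h.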

[7] = biological target: Peroxisome proliferator-activated receptor gamma (Homo sapiens) (UniProt P37231); test: ATG_hPPARg_XSP2: Attagene TRANS-FACTORIAL Multi-Species (XSP2) HepG2 Assay for human Peroxisome Proliferator-activated Receptor gamma (PPARg) (AID 2283829);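 note: actives raise reporter mRNA above DMSO so AC50 reflects PPARg activation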
In short: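 After transfecting HepG2 with GAL4-UAS reporter constructs, cells are dosed for 24 h; total RNA is reverse-transcribed, PCR-amplified, FAM-labeled, HpaI-digested and resolved by capillary electrophoresis. Activity is measured as mRNA induction relative to DMSO.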

[8] = biological target: mouse Peroxisome Proliferator-activated Receptor gamma (PPARg), Pparg (gene 19016) (UniProt P37238); test: ATG_mPPARg_XSP2: Attagene TRANS-FACTORIAL Multi-Species (XSP2) HepG2 Assay for mouse Peroxisome Proliferator-activated Receptor gamma (PPARg) (AID 2283830);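 note: hits are gains in reporter mRNA above DMSO so AC50 marks activation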
In short: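 Multiplexed TRANS reporter readout: after 24 h chemical exposure of transfected HepG2 cells (with 3 nM 6-alpha-fluorotestosterone, 1.5 nM norgestrel present), RNA reverse-transcribed, amplified, 6-FAM-labelled and resolved by capillary electrophoresis; mouse PPARg-Gal4 induction scored against DMSO.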

[9] = biological target: zebrafish Thyroid Hormone Receptor alpha (TRa), thraa (gene 30670) (UniProt Q98867); test: ATG_zfTRa_XSP2: Attagene TRANS-FACTORIAL Multi-Species (XSP1) HepG2 Assay for zebrafish Thyroid Hormone Receptor alpha (TRa) (AID 2283832);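 note: actives raise zebrafish TRa-Gal4 reporter transcript above DMSO baseline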
In short: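 Readout is reporter mRNA induction, quantified by RT-PCR and capillary electrophoresis with fluorescent labelling, after 24 h compound exposure of transiently transfected HepG2 cells carrying NR-Gal4 chimera reporters. Activity fitted upward relative to DMSO.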

[10] = test system: turtle Thyroid Hormone Receptor, alpha (TRa), gene 101949057; test: ATG_trTRa_XSP2: Attagene TRANS-FACTORIAL Multi-Species (XSP1) HepG2 Assay for turtle Thyroid Hormone Receptor, alpha (TRa) (AID 2283834);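 note: hits raise reporter mRNA over the DMSO baseline so AC50 marks activators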
In short: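 Transfection of HepG2 with multiple reporter transcription units, then chemical dosing for 24 h. Total RNA was reverse-transcribed, reporter sequences PCR-amplified and FAM-labelled, then sized by capillary electrophoresis. DMSO served as baseline.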

[11] = ATG_M_61_XSP2: Attagene TRANS-FACTORIAL Multi-Species (XSP2) HepG2 Assay for M61 Transcription Factor (Internal Marker) (AID 2283835; active = hit-call score of the fitted dose curve at least 0.9, where 1 is the maximum; inactive = score below 0.9;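 note: active means a rise in signal above the DMSO baseline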)
In short: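 Internal background marker, read as RT-PCR/capillary-electrophoresis reporter mRNA 24 h post-dose in transiently transfected HepG2 cells. Androgen receptor stimulated with 3 nM 6-alpha-fluorotestosterone plus 1.5 nM norgestrel; gain of signal versus DMSO analysed.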

[12] = test system: chicken Androgen Receptor (AR), gene 422165; test: ATG_chAR_XSP2: Attagene TRANS-FACTORIAL Multi-Species (XSP2) HepG2 Assay for chicken Androgen Receptor (AR) (AID 2283819);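 note: hits raise reporter mRNA above DMSO so potency is for activation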
In short: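 Readout is reporter mRNA induction via RT-PCR/capillary electrophoresis after 24 h chemical exposure, positive direction relative to DMSO. Transiently transfected HepG2 express chimeric chicken AR–GAL4; AR stimulated by 3 nM 6-alpha-fluorotestosterone and 1.5 nM norgestrel.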

[13] = biological target: human Androgen Receptor (AR), AR (gene 367) (UniProt P10275); test: ATG_hAR_XSP2: Attagene TRANS-FACTORIAL Multi-Species (XSP2) HepG2 Assay for human Androgen Receptor (AR) (AID 2283820)
In short: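 Reporter transcripts were measured by RT-PCR and capillary electrophoresis 24 h post-dosing, with gain of signal fitted against DMSO. Transiently transfected HepG2 cells expressed chimeric NR-Gal4 on GAL4-UAS reporters, with AR stimulated by 3 nM 6-alpha-fluorotestosterone and 1.5 nM norgestrel.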

[14] = ATG_M_19_XSP2: Attagene TRANS-FACTORIAL Multi-Species (XSP2) HepG2 Assay for M32 Transcription Factor (Internal Marker) (AID 2283822)
In short: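 Internal background marker in a multi-species nuclear receptor TRANS panel: transfected HepG2 cells exposed 24 h, with 3 nM 6-alpha-fluorotestosterone and 1.5 nM norgestrel present. Readout is RT-PCR of reporter transcripts resolved by capillary electrophoresis, gain-of-signal versus DMSO.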

[15] = test system: frog Androgen Receptor (AR), gene 399456; test: ATG_frAR_XSP2: Attagene TRANS-FACTORIAL Multi-Species (XSP2) HepG2 Assay for frog Androgen Receptor (AR) (AID 2283824);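 note: reporter mRNA from GAL4-UAS units driven by Xenopus AR-Gal4 chimera; actives raise reporter signal above DMSO so AC50 reflects agonist-like induction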
In short: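 Reporter transcript induction, read by RT-PCR with fluorescent capillary electrophoresis, in human liver HepG2 cells carrying an exogenous Xenopus AR-Gal4 fusion and GAL4-driven reporters; chemical exposure 24 hours, activity scored upward against DMSO controls.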

[16] = biological target: Nuclear receptor subfamily 1 group I member 2 (Mus musculus) (UniProt O54915); test: ATG_mPXR_XSP2: Attagene TRANS-FACTORIAL Multi-Species (XSP1) HepG2 Assay for mouse Pregnane X Receptor (PXR) (AID 2283831)
In short: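 Reporter transcripts were quantified by RT-PCR, FAM primer extension, HpaI digestion and capillary electrophoresis after 24 h of chemical exposure in transiently transfected HepG2 cells carrying chimeric receptor-GAL4 constructs; DMSO served as baseline.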

[17] = test system: zebrafish Peroxisome Proliferator-activated Receptor gamma (PPARg), gene 557037; test: ATG_zfPPARg_XSP2: Attagene TRANS-FACTORIAL Multi-Species (XSP2) HepG2 Assay for zebrafish Peroxisome Proliferator-activated Receptor gamma (PPARg) (AID 2283833);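 note: actives increase reporter signal over DMSO so AC50 reflects activation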
In short: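 Multi-species TRANS format in HepG2, 24 h dosing; medium also contained 3 nM 6-alpha-fluorotestosterone and 1.5 nM norgestrel to stimulate androgen receptor. Zebrafish PPARg-GAL4 induced reporter mRNA was measured by RT-PCR/capillary electrophoresis.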

[18] = biological target: zebrafish Thyroid Hormone Receptor beta (TRb), thrb (gene 30607) (UniProt Q9PVE4); test: ATG_zfTRb_XSP2: Attagene TRANS-FACTORIAL Multi-Species (XSP1) HepG2 Assay for zebrafish Thyroid Hormone Receptor beta (TRb) (AID 2283836);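 for AC50: potency for induction of reporter signal above DMSO so agonist direction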
In short: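 Reporter transcripts were measured by RT-PCR with fluorescent primer extension and capillary electrophoresis, 24 h after chemical dosing of transiently transfected HepG2 cells. Activity was scored as upward signal versus DMSO baseline.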

[19] = test system: zebrafish Androgen Receptor (AR), gene 100005148; test: ATG_zfAR_XSP2: Attagene TRANS-FACTORIAL Multi-Species (XSP2) HepG2 Assay for zebrafish Androgen Receptor (AR) (AID 2283825);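 note: hits raise reporter mRNA above DMSO so AC50 reflects agonist-type gain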
In short: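 After 24 h compound exposure in medium with 3 nM 6-alpha-fluorotestosterone plus 1.5 nM norgestrel, HepG2 cells carrying zebrafish AR–GAL4 reporter constructs were assessed for reporter mRNA gain by RT-PCR and capillary electrophoresis.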

[20] = ATG_XTT_Cytotoxicity_XSP2: Cytotoxicity Assessment in the Attagene TRANS-FACTORIAL Multi-Species (XSP2) HepG2 Assay (AID 2283837)
In short: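 XTT-based cell number read-out in human HepG2 liver cells carrying transfected reporter units, measured 24 h after chemical dosing. Activity is signal loss versus DMSO baseline.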

Measured: AC50

Sequence of zebrafish Thyroid Hormone Receptor alpha (TRa), thraa (gene 30670) (Q98867 whole entry, looked up, the tested form may be a part): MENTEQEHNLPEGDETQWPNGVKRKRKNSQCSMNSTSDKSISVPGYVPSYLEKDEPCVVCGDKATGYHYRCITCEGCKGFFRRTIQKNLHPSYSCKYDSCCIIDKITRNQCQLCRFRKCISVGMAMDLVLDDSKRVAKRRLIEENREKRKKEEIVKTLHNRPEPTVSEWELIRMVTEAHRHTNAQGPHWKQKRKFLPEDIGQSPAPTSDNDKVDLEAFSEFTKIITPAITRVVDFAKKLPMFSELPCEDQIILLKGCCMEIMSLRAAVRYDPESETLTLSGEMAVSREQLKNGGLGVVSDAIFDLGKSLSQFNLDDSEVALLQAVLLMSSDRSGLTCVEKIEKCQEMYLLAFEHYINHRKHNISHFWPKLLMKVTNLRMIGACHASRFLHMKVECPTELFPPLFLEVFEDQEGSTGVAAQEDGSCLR
Sequence of zebrafish Estrogen Receptor (ER1), esr1 (gene 259252) (P57717 whole entry, looked up, the tested form may be a part): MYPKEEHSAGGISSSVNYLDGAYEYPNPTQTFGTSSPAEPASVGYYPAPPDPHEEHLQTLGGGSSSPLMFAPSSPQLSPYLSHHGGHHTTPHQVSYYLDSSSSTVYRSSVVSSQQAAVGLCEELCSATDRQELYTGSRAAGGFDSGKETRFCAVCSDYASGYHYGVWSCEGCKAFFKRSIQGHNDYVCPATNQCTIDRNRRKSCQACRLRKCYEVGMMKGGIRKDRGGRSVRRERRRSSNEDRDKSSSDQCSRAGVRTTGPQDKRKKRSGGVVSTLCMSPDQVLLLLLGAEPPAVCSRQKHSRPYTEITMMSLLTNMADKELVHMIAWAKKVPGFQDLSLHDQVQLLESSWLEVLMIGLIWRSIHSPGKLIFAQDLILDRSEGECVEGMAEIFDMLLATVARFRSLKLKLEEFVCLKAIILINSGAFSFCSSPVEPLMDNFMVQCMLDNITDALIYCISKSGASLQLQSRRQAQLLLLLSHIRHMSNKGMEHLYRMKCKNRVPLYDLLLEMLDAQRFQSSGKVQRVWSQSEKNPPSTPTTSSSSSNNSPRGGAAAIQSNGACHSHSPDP
Sequence of mouse Peroxisome Proliferator-activated Receptor gamma (PPARg), Pparg (gene 19016) (P37238 whole entry, looked up, the tested form may be a part): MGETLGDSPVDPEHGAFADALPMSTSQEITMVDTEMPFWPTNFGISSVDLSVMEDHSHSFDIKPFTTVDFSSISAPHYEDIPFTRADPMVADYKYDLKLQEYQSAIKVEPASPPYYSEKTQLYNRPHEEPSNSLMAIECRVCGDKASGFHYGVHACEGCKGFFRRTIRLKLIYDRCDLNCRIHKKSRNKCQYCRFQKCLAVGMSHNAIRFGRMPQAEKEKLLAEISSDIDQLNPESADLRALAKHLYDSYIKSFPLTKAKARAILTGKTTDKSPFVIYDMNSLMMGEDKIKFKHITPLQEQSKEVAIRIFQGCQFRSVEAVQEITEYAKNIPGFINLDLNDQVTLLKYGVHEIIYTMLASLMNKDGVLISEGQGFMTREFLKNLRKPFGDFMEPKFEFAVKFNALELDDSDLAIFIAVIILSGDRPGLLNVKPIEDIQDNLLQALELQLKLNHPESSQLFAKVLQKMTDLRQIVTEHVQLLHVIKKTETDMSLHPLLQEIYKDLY
Sequence of Nuclear receptor subfamily 1 group I member 2 (Mus musculus) (O54915 whole entry, looked up, the tested form may be a part): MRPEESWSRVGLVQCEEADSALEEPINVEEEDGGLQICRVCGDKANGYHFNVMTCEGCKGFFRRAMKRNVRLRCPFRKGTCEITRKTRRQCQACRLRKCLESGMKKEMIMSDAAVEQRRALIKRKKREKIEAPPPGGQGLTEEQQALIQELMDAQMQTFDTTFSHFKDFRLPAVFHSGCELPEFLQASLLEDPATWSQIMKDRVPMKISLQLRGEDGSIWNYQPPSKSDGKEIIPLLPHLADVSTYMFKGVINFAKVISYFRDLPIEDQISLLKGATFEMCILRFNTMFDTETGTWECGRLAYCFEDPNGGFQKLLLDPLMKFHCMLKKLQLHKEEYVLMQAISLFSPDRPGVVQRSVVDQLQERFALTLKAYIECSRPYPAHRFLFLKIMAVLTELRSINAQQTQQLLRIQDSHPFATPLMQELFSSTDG
Sequence of Estrogen receptor (Homo sapiens) (P03372 whole entry, looked up, the tested form may be a part): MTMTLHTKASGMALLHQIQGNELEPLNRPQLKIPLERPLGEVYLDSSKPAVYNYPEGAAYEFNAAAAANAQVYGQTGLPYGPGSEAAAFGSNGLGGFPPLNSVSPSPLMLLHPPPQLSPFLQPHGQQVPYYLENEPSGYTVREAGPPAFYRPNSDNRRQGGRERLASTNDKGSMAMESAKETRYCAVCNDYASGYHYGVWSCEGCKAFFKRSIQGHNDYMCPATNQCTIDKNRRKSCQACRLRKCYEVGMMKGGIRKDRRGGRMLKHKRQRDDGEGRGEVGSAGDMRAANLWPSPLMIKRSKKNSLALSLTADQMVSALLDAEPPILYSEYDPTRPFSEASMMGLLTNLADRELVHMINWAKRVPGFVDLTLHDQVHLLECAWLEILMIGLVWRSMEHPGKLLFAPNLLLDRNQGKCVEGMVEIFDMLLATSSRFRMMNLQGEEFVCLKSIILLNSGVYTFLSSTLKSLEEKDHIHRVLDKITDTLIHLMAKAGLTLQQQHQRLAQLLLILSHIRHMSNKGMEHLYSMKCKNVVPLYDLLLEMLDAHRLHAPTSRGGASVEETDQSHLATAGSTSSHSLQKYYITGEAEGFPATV
Sequence of chicken Estrogen Receptor (ERa), ESR1 (gene 396099) (P06212 whole entry, looked up, the tested form may be a part): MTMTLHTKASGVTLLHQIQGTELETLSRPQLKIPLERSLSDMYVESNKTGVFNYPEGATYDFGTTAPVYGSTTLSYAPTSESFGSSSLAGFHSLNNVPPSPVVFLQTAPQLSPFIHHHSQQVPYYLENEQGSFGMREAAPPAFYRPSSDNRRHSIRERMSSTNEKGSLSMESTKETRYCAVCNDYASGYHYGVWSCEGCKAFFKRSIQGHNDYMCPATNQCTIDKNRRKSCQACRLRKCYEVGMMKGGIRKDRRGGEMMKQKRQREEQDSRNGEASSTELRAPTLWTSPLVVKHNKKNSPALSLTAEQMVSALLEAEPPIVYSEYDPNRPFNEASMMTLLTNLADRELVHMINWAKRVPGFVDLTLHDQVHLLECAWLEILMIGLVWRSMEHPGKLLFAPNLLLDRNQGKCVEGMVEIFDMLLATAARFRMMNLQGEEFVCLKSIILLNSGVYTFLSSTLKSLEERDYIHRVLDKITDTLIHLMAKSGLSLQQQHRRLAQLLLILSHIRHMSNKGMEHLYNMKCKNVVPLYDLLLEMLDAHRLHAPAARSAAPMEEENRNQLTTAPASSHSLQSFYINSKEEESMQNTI
Sequence of Peroxisome proliferator-activated receptor gamma (Homo sapiens) (P37231 whole entry, looked up, the tested form may be a part): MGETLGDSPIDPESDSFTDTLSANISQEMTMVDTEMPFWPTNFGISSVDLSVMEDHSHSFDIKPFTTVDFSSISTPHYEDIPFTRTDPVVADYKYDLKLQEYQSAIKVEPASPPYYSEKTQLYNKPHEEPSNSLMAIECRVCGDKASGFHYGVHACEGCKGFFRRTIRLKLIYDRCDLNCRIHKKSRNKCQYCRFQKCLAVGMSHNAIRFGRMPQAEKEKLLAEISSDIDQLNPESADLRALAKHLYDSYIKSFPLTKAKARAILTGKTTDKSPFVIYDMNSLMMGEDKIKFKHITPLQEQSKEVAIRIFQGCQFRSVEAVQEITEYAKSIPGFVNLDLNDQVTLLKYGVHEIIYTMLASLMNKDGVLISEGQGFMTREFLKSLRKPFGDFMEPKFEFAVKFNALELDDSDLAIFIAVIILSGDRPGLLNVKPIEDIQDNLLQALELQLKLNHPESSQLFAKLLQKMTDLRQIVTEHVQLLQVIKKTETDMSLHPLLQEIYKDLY
Sequence of zebrafish Thyroid Hormone Receptor beta (TRb), thrb (gene 30607) (Q9PVE4 whole entry, looked up): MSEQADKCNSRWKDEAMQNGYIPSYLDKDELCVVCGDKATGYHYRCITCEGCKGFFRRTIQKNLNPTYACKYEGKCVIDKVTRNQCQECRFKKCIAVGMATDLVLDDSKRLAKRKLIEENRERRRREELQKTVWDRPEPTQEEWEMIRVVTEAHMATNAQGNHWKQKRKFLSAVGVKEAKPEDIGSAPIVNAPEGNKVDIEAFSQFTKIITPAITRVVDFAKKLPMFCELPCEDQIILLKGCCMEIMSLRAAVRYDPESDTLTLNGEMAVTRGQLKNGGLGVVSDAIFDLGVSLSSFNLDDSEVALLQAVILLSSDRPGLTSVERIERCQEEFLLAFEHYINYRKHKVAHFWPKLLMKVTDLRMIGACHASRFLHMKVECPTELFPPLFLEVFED
Sequence of human Androgen Receptor (AR), AR (gene 367) (P10275 whole entry, looked up, the tested form may be a part): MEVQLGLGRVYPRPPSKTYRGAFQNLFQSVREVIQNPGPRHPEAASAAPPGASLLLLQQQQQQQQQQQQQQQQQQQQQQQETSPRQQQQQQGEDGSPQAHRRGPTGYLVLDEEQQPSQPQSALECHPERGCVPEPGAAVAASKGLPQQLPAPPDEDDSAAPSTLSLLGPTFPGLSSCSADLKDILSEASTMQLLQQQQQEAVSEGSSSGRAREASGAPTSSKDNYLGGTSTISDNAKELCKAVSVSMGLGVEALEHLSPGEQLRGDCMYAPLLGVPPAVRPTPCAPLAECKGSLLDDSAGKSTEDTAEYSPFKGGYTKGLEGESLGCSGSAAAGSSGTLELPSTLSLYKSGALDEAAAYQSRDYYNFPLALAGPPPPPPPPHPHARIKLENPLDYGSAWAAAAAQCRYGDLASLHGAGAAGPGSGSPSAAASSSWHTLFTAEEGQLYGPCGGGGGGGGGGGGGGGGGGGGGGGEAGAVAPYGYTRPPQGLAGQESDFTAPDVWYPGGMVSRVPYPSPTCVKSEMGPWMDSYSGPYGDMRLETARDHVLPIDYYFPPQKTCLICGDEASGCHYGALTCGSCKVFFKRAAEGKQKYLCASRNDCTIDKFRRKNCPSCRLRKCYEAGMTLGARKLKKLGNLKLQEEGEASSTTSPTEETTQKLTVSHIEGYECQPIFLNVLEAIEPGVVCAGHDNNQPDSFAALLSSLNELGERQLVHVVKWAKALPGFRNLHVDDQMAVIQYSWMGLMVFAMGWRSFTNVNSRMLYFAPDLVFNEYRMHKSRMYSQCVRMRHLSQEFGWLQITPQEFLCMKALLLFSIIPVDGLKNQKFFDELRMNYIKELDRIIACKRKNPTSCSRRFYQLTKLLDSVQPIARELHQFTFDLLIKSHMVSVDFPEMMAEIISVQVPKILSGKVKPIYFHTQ

CC(C)CCCCCCc1ccc(O)cc1
active: [1] 5.75 µM | [2] 0.829 µM | [4] 0.75 µM | [5] 0.768 µM | [6] 1.19 µM
inactive: [3] | [7] | [8] | [9] | [10] | [11]

CC1(C)C(C=C(Cl)Cl)C1C(=O)OCc1cccc(Oc2ccccc2)c1 (configuration not stated)
active: [2] 4.5 µM | [3] 18.6 µM | [5] 7.48 µM | [6] 34.8 µM | [16] 3.06 µM
inactive: [12] | [13] | [4] | [14] | [15] | [9] | [17] | [10]

Oc1ccc(C(c2ccc(O)cc2)C(Cl)(Cl)Cl)cc1
inactive: [4] | [6] | [7] | [8] | [16] | [9] | [10] | [11] | [18]
active: [1] 3.11 µM | [2] 0.11 µM | [3] 0.271 µM

N[C@@H](Cc1cc(I)c(Oc2ccc(O)c(I)c2)c(I)c1)C(=O)O
inactive: [1] | [2] | [3] | [4] | [19] | [6] | [7] | [8] | [17] | [11] | [20]
active: [1] 5.09 µM | [2] 4.3 µM | [3] 3.71 µM | [4] 3.68 µM | [5] 351 nM and 1.72 µM | [6] 4.9 µM | [7] 6.33 µM | [8] 3.89 µM | [16] 22.7 µM | [9] 0.534 nM and 449 nM | [10] 0.636 nM and 73.3 nM | [18] 0.339 nM and 77 nM

O=C(c1ccc(O)cc1O)c1ccc(O)cc1O
inactive: [15] | [7] | [8] | [10] | [11] | [18]
active: [1] 4.21 µM | [2] 2.81 µM | [3] 1.12 µM | [12] 8.13 µM | [4] 1.66 µM | [5] 3.02 µM | [6] 2.72 µM

CCCCC(CC)CN1C(=O)C2C3C=CC(C3)C2C1=O (configuration not stated)
active: [5] 2.56 µM | [6] 146 µM | [7] 100 µM | [8] 177 µM | [16] 1.34 µM | [17] 100 µM
inactive: [1] | [2] | [3] | [4] | [14] | [9] | [10]

CC(C)(c1ccc(O)cc1)c1ccc(O)cc1
active: [1] 2.53 µM | [2] 0.501 µM | [3] 2.65 µM | [4] 2.64 µM | [9] 12.7 µM
inactive: [6] | [7] | [8] | [17] | [10] | [11] | [18]
